# Measured values reported in the supplement of paper PMC11732987, “Enantioselective OTUD7B fragment discovery through chemoproteomics screening and high-throughput optimisation” (Communications Chemistry, 2025).
# Values without a mark were called inactive.
# Legend:
# Assay in all cases: log2 ratio of Biotin-Ahx-Ub-VS probe labelling (fragment/DMSO); higher = less target engagement (more negative = stronger competition), active = hit call of the paper (q ≤ 0.05, log2 ratio ≤ -1)
# Conditions in all cases: compound concentration: 200 uM; treatment time: 3 h
# ALG13 = biological target: T1, ALG13 (UniProt Q9NP73)
# T1 sequence (whole entry): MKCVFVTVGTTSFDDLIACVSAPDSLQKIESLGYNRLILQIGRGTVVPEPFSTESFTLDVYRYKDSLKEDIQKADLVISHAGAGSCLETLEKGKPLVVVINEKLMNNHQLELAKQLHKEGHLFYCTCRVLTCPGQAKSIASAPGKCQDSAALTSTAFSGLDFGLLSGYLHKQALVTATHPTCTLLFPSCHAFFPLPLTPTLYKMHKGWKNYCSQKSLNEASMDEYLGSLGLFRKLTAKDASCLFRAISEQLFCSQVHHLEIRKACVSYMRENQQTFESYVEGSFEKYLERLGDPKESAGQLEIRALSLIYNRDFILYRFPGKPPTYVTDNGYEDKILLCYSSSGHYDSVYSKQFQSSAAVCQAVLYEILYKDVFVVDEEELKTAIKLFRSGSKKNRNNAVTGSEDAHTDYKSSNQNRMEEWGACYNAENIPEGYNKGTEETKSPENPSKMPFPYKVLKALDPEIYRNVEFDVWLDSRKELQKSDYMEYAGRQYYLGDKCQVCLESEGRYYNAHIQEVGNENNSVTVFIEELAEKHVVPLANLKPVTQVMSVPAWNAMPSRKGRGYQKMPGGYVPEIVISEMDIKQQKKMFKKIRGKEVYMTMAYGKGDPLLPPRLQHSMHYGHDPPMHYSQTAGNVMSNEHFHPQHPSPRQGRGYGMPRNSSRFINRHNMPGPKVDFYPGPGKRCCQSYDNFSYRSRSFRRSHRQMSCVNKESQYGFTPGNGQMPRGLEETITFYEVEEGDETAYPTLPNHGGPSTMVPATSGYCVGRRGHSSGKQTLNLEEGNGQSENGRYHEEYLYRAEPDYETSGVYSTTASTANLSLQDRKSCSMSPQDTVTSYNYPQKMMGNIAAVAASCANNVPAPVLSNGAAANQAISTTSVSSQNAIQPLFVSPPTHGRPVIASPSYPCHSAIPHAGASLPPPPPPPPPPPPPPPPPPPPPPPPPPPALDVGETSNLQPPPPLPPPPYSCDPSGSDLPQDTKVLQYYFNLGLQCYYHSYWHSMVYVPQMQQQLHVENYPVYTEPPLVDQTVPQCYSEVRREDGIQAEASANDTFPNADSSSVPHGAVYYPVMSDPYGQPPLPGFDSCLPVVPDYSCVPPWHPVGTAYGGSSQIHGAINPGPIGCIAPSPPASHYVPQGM
# Procedure, shortened: (§1)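 HEK293T lysate (495 µg per sample, in Tris/CHAPS/IGEPAL buffer with protease inhibitors) was treated in triplicate with fragment at 200 µM or with DMSO for 3 h. It was then treated with Biotin-Ahx-Ub-VS (0.5 µM final) for 1 h. Labelled DUBs were NeutrAvidin-enriched, digested with LysC and trypsin, and run by diaPASEF LC-MS/MS. Spectronaut label-free quantities were global-median-normalised. Values are average log2 ratios fragment/DMSO by unpaired t-test, using proteins with ≥2 unique peptides.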
# ATXN3 = ATXN3 (UniProt P54252)
# Procedure, shortened: as §1
# BAP1 = biological target: T2, BAP1 (UniProt Q92560)
# T2 sequence (whole entry): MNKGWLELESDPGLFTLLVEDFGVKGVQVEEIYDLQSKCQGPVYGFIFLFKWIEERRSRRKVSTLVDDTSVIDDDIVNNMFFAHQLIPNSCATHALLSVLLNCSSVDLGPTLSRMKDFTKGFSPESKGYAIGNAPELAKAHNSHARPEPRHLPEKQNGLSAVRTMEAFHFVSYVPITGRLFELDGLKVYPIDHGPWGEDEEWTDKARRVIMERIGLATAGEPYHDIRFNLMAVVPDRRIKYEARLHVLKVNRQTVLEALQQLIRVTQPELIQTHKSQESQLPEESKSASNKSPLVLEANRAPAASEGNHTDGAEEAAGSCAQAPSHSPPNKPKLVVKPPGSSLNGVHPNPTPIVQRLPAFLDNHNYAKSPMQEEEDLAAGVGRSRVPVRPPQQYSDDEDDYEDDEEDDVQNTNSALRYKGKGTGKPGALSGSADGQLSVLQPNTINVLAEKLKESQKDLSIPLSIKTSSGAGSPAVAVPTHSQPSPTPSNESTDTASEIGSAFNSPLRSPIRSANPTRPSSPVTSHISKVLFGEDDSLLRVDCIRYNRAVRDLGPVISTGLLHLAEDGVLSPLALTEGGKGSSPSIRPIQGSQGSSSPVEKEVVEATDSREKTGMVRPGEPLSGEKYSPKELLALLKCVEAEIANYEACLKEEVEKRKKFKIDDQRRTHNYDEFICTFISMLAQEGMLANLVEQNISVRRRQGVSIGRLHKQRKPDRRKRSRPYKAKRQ
# Procedure, shortened: as §1
# EIF3F = EIF3F (UniProt O00303)
# Procedure, shortened: as §1
# EIF3H = EIF3H (UniProt O15372)
# Procedure, shortened: as §1
# FAM105A = biological target: T3, FAM105A (UniProt Q9NUU6)
# T3 sequence (whole entry): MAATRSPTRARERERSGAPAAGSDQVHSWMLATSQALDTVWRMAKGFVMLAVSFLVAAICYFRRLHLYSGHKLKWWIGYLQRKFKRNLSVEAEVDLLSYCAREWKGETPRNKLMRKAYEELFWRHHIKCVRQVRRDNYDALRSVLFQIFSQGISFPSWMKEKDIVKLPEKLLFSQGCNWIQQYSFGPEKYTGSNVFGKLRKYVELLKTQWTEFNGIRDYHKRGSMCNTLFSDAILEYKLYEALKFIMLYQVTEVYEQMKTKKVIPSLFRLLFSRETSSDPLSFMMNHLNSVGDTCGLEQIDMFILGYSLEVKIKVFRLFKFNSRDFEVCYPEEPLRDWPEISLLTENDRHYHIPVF
# Procedure, shortened: as §1
# OTUB1 = OTUB1 (UniProt Q96FW1)
# Procedure, shortened: as §1
# OTUD4 = biological target: T4, OTUD4 (UniProt Q01804)
# T4 sequence (whole entry): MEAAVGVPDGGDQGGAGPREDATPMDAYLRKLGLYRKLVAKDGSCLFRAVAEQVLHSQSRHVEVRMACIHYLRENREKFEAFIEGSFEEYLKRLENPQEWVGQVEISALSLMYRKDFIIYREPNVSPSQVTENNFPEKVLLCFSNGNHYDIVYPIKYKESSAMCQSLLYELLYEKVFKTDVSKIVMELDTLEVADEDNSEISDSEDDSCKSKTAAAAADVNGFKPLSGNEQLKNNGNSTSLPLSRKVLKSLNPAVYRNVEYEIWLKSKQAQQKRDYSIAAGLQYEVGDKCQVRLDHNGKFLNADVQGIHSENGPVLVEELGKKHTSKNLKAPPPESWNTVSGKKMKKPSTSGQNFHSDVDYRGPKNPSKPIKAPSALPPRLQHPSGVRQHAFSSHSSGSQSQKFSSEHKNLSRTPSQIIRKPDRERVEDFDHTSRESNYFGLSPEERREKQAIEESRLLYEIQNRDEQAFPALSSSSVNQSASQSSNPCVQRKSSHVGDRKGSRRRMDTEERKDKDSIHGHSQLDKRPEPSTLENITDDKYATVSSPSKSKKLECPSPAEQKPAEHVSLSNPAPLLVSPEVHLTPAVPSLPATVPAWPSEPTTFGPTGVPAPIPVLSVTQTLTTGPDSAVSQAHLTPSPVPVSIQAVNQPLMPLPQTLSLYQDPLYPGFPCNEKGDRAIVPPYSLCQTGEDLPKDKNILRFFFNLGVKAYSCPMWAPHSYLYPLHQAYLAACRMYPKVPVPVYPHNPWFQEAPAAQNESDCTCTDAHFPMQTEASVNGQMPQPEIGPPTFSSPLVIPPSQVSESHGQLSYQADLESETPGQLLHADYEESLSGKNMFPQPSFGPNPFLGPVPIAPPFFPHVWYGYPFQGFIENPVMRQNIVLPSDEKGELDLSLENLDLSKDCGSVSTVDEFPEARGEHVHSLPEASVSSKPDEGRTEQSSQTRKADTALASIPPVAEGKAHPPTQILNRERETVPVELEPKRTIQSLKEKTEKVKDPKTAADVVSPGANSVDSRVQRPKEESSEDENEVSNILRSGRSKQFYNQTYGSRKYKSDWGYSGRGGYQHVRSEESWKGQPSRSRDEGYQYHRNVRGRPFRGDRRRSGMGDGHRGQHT
# Procedure, shortened: as §1
# OTUD5 = biological target: T5, OTUD5 (UniProt Q96G74)
# T5 sequence (whole entry): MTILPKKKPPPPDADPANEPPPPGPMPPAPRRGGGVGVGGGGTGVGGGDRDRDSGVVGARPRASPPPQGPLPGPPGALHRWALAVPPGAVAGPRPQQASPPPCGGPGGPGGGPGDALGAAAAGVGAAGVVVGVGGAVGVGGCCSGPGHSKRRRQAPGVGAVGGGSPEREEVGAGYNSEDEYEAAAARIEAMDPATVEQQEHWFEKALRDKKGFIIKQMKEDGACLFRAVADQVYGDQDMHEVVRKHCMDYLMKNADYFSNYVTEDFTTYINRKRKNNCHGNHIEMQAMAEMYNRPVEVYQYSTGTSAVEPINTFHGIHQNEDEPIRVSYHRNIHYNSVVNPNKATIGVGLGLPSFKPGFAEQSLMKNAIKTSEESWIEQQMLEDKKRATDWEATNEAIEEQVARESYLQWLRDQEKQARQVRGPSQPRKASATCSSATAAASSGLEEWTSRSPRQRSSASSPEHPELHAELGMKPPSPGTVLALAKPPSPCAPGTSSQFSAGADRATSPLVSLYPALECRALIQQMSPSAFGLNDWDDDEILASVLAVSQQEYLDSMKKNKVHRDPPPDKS
# Procedure, shortened: as §1
# Sequence of ATXN3 (P54252 whole entry): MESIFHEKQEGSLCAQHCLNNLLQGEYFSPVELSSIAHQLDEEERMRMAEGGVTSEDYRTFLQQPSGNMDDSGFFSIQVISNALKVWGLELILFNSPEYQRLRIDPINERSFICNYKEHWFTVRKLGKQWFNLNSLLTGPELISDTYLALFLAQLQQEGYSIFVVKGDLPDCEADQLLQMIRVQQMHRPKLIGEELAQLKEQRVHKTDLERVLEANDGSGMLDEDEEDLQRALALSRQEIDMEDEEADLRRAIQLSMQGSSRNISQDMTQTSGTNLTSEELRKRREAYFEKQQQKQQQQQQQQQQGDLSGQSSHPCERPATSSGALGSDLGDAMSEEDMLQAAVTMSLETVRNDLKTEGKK
# Sequence of EIF3F (O00303 whole entry): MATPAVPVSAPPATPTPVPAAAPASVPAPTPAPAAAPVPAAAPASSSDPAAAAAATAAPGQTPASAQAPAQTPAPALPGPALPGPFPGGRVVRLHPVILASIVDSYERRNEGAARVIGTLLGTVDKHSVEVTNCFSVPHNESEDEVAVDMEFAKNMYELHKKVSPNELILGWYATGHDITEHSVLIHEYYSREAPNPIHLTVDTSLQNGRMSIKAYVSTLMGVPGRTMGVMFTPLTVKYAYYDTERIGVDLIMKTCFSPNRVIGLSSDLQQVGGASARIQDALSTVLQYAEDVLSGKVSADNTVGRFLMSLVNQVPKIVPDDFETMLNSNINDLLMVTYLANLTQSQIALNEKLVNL
# Sequence of OTUB1 (Q96FW1 whole entry): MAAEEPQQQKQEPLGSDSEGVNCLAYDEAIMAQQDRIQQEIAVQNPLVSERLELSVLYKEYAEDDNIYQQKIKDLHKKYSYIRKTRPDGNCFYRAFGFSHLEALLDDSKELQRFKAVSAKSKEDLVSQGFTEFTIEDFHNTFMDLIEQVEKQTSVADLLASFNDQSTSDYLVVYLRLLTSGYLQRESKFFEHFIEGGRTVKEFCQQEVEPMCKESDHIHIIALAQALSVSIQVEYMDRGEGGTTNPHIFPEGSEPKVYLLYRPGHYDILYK
# Sequence of EIF3H (O15372 whole entry): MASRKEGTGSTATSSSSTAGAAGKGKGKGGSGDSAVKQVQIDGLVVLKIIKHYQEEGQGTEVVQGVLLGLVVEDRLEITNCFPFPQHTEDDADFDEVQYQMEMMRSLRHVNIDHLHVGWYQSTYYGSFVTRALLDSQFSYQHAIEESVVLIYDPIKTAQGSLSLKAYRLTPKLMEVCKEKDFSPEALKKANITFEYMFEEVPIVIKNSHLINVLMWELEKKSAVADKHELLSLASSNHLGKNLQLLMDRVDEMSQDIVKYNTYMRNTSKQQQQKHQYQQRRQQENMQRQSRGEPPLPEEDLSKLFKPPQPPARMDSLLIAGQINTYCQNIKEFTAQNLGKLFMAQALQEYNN
structure (smiles),measurement,setting,value
Cl.O=C(CCl)N[C@H]1C[C@@H](n2cccn2)C1,log2 ratio of Biotin-Ahx-Ub-VS probe labelling,ALG13,-0.266
same,log2 ratio of Biotin-Ahx-Ub-VS probe labelling,ATXN3,-0.161
same,log2 ratio of Biotin-Ahx-Ub-VS probe labelling,BAP1,-1.24 (active)
same,log2 ratio of Biotin-Ahx-Ub-VS probe labelling,EIF3F,-0.862
same,log2 ratio of Biotin-Ahx-Ub-VS probe labelling,EIF3H,0.149
same,log2 ratio of Biotin-Ahx-Ub-VS probe labelling,FAM105A,-0.138
same,log2 ratio of Biotin-Ahx-Ub-VS probe labelling,OTUB1,-0.581
same,log2 ratio of Biotin-Ahx-Ub-VS probe labelling,OTUD4,-0.0468
same,log2 ratio of Biotin-Ahx-Ub-VS probe labelling,OTUD5,-0.587
